Measurements as given in PubChem BioAssay (NCATS).
Records with an inconclusive call do not appear. Unmarked numbers belong to inactive results. Calls of active or inactive are those of the source. Calls follow the shape of the dose curve; as a rule, active = well fitted inhibition curve with a large enough effect in the repeat runs; inconclusive = weak or mixed curves; inactive = flat fitted curve, though single readings scatter.
% is scaled to controls: 0 for no effect and ±100 for the full control effect; potency is read from the fitted curve at half-maximal effect.

The compounds below were run against Cytochrome P450 2D6 (Homo sapiens) (UniProt P10635) (assay: Cytochrome P450 family 2 subfamily D member 6 (CYP2D6) small molecule antagonists: luciferase biochemical (cell-free) qHTS assay (AID 1645840; also: nearly all actives have a fitted effect of over 55% in size)). Details: P450-Glo CYP2D6 enzyme, luciferin luminescence, 1 h; series mostly up to 57.4 µM; activity change, negative = inhibition: at the top concentration.
Cytochrome P450 2D6 (Homo sapiens), sequence (P10635 whole entry, looked up): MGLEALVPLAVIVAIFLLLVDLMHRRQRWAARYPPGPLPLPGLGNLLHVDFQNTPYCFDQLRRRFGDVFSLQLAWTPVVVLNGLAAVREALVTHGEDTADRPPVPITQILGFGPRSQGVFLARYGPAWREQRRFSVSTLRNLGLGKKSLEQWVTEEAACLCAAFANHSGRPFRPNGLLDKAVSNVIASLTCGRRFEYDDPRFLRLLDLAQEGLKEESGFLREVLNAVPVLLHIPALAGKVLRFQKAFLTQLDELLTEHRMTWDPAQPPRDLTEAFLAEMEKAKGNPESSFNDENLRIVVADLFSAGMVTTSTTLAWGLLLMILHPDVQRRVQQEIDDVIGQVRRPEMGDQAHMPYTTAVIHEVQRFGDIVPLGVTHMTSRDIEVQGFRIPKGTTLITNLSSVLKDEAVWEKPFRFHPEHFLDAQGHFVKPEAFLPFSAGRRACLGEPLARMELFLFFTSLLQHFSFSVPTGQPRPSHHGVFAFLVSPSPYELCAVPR
Experimental: National Center for Advancing Translational Sciences [NCATS] Assay Overview: Cytochrome P450 (CYP) enzymes are membrane-bound hemeproteins that play a key role in metabolism of drugs and xenobiotics. Assaying the effect of chemicals on CYP isozymes is useful to minimize the adverse drug reactions and toxicities in drug development process. Chemical compounds were tested for their effect on CYP enzyme activities by using P450-Glo (TM) screening systems (Promega Corporation, Madison, WI). These systems provide a luminescent method containing proluciferin substrates and are converted to luciferin products by CYP isozymes. The luciferin products formed are detected with a luciferin detection reagent, and the amount of light produced is proportional to CYP activity. P450-Glo (TM) CYP2D6 screening system (Catalog. No. V9890) was used to detect the compounds that interfere in CYP2D6 activity.
Assay Protocol Summary: Two ul of enzyme-substrate mix was dispensed into medium binding white/solid 1536-well plates (Greiner Bio-One North America Inc., Monroe, NC) using a Flying Reagent Dispenser (FRD, Aurora Discovery, San Diego, CA). […] The assay plates were incubated at room temperature for 10 min. Then 2 ul of NADPH regeneration solution was added to each well of the assay plates using an FRD and incubated at room temperature for 1 h. The reaction was stopped by adding 4 ul of detection reagent using an FRD and after 20 min incubation at room temperature, the luminescence signal was measured using a ViewLux plate reader (Perkin Elmer, Shelton, CT). Data were expressed as relative luminescence units.
In the case of `C[N+]1(CC2COC(c3ccccc3)(c3ccccc3)O2)CCCCC1` (stereo not given), the Potency is reported as 1.51 µM (active).
In the case of `C[C@@H]1CCC[C@H](C)N1CCCC(O)(c1ccccc1)c1ccccn1` (stereo not given in full), the Potency is reported as 0.871 µM (active).
In the case of `Cc1cccc(C)c1NC(=O)c1cc(S(N)(=O)=O)c(Cl)cc1O`, the “activity change, negative = inhibition” value is reported as 9.61%.
With `CC(C)=CCNc1ncnc2c1ncn2[C@@H]1O[C@H](CO)[C@@H](O)[C@H]1O` the “activity change, negative = inhibition” value was -0.619%.
With `Cc1c(F)cc2c(=O)c(C(=O)O)cn3c2c1CCC3C` (stereo not given) the “activity change, negative = inhibition” value was 1.32%.
In the case of `O=C(CCC1CCN(Cc2ccccc2)CC1)c1ccc2c(c1)NCCCC2`, the Potency is reported as 9.77 µM (active).
With `C[C@@H](C1=C(CCN(C)C)Cc2ccccc21)c1ccccn1` the Potency was 11 µM (active).
`CCCC(CCC)(C(=O)OCC)C(=O)OCC` was tested, and the “activity change, negative = inhibition” value was -16.8%.
In the case of `CC(C)(C)NCC(O)COc1ccccc1OCC1CCCO1` (stereo not given), the Potency is reported as 6.17 µM (active).
For `CC1c2ccccc2CN1NC(=O)c1ccc(Cl)c(S(N)(=O)=O)c1` (stereo not given), the “activity change, negative = inhibition” value was 5.58%.
In the case of `Cn1cc(S(C)=O)c(=O)c2ccc(F)cc21` (stereo not given), the “activity change, negative = inhibition” value is reported as 7.21%.
For `COc1c(N2C[C@@H]3CCCN[C@@H]3C2)c(F)cc2c(=O)c(C(=O)O)cn(C3CC3)c12`, the “activity change, negative = inhibition” value was 6.27%.
In the case of `CCCCCCn1c(=O)c2c(ncn2C)n(C)c1=O`, the “activity change, negative = inhibition” value is reported as -3.23%.
For `O=C(O)[C@H](O)[C@@H](O)[C@H](O[C@@H]1O[C@H](CO)[C@H](O)[C@H](O)[C@H]1O)[C@H](O)CO`, the “activity change, negative = inhibition” value was 3.96%.
With `CCOc1ccccc1OCC1CNCCO1` (stereo not given) the “activity change, negative = inhibition” value was -22.9%.
In the case of `CCN(CC)CC(=O)Oc1ccc(NC(C)=O)cc1`, the “activity change, negative = inhibition” value is reported as 0.515%.
In the case of `O=C(O)Cc1ccccc1Oc1ccc(Cl)cc1Cl`, the “activity change, negative = inhibition” value is reported as 9.09%.
For `O=C1NCCN1CCN1CCC(c2cn(-c3ccc(F)cc3)c3ccc(Cl)cc23)CC1`, the Potency was 1.55 µM (active).
With `OC1(c2ccc(Cl)c(C(F)(F)F)c2)CCN(CCCC(c2ccc(F)cc2)c2ccc(F)cc2)CC1` the Potency was 1.23 µM (active).
In the case of `CN1CCN(N)CC1`, the “activity change, negative = inhibition” value is reported as -0.123%.
With `CC(C)(C)C(O)/C=C/c1ccc2c(c1)OCO2` (stereo not given) the Potency was 11 µM (active).
`Cc1ccccc1N1CCN(CCc2nnc3n2CCCC3)CC1` was tested, and the Potency was 13.8 µM (active).
With `CC1(C)S[C@@H]2[C@H](NC(=O)C(c3ccccc3)S(=O)(=O)O)C(=O)N2[C@H]1C(=O)O` (stereo not given in full) the “activity change, negative = inhibition” value was -19.8%.
`COc1cc(/C=C/C(N)=O)cc(OC)c1OC` was tested, and the “activity change, negative = inhibition” value was 8.18%.
In the case of `CC(=O)[C@@]1(O)CC[C@H]2[C@@H]3C[C@H](C)C4=CC(=O)CC[C@]4(C)[C@H]3CC[C@@]21C`, the “activity change, negative = inhibition” value is reported as -12.8%.
With `N#CSCC(=O)O` the “activity change, negative = inhibition” value was 2.62%.
In the case of `CCC(C(=O)OCCN1CCOC(c2ccccc2)C1C)c1ccccc1` (stereo not given), the Potency is reported as 1.74 µM (active).
With `CC(C)(C)c1ccc(C(=O)CCCCl)cc1` the “activity change, negative = inhibition” value was -27.7%.
With `N=C(N)c1ccc(OCCCOc2ccc(C(=N)N)cc2)cc1` the “activity change, negative = inhibition” value was 7.26%.
`CC1CN(c2cc3c(cc2F)c(=O)c(C(=O)O)cn3-c2ccc(F)cc2F)CCN1` (stereo not given) gave an activity change, negative = inhibition of -0.861% [at 4.83 µM].
In the case of `CO[C@@H]1[C@@H](O[C@@H]2O[C@H](C)[C@@H](O[C@H]3C[C@@](C)(O)[C@@H](O)[C@H](C)O3)[C@H](N(C)C)[C@H]2O)[C@@H](CC=O)C[C@@H](C)[C@@H](O[C@@H]2CC[C@H](N(C)C)[C@@H](C)O2)/C=C/C=C/C[C@@H](C)OC(=O)C[C@H]1OC(C)=O`, the “activity change, negative = inhibition” value is reported as -17.3%.
In the case of `Oc1ccccc1-c1nnco1`, the “activity change, negative = inhibition” value is reported as 3.16%.
`O=C1NC(c2ccccc2)(c2ccccc2)C(=O)N1COP(=O)(O)O` was tested, and the “activity change, negative = inhibition” value was -1.9%.
With `COc1ccccc1OCC1CNC(=O)O1` (stereo not given) the “activity change, negative = inhibition” value was 4.23%.
In the case of `COc1cc(S(N)(=O)=O)cc(C(=O)O)c1OC`, the “activity change, negative = inhibition” value is reported as 2.65%.
In the case of `CC(C)(C)c1cc(C=O)cc(C(C)(C)C)c1O`, the “activity change, negative = inhibition” value is reported as 0.522%.
In the case of `Nc1ccc([N+](=O)[O-])c(C(F)(F)F)c1`, the “activity change, negative = inhibition” value is reported as 3.27%.
With `C/C=C(/C(=C/C)c1ccc(OC(C)=O)cc1)c1ccc(OC(C)=O)cc1` the “activity change, negative = inhibition” value was 0.557%.
With `CCOC(=O)Cn1cccc1-c1nc(-c2ccc(OC)cc2)c(-c2ccc(OC)cc2)s1` the “activity change, negative = inhibition” value was 10.4%.
In the case of `O=C1Nc2ccccc2C1(c1ccc(O)cc1)c1ccc(O)cc1`, the Potency is reported as 19.5 µM (active).
